Among the data in PubChem BioAssay (EPA / NIEHS) are outcome and AC50 values, retold here.

The source made the active and inactive calls. How the source made its calls: active means hit-call score of the fitted dose curve at least 0.9, where 1 is the maximum; inactive means score below 0.9.

Read-out in assay [1]: Monokine induced gamma interferon (MIG), CXCL9 (gene 4283)
The experiment in a line: BSK_hDFCGF_MIG: BioMAP Diversity Plus: hDFCGF Assay for Monokine induced gamma interferon (MIG) Biomarker Activity (AID 2283063). The conditions noted are these: primary human foreskin fibroblasts; actives raise or lower the signal. The gist of the method:
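Human primary foreskin fibroblasts in the hDFCGF system, exposed to test chemical for 24 h; MIG measured by ELISA. Bidirectional curve fitting against DMSO negative control as activity baseline.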

Read-out in assay [2]: Vascular cell adhesion molecule 1 (VCAM1), VCAM1 (gene 7412)
Briefly: BSK_hDFCGF_VCAM1: BioMAP Diversity Plus: hDFCGF Assay for Vascular cell adhesion molecule 1 (VCAM1) Biomarker Activity (AID 2283065).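 On AC50: VCAM-1 protein level quantified by ELISA after 24 h chemical exposure.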 The conditions noted are these: primary human foreskin fibroblasts; actives raise or lower the signal. The gist of the method:
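ELISA readout of VCAM-1 on human dermal fibroblast primary cultures, 24 h after chemical exposure. Gain or loss of signal fitted in both directions against DMSO baseline.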

Read-out in assay [3]: Plasminogen activator inhibitor-1 (PAI1), SERPINE1 (gene 5054)
Briefly: BSK_hDFCGF_PAI1: BioMAP Diversity Plus: hDFCGF Assay for Plasminogen activator inhibitor-1 (PAI1) Biomarker Activity (AID 2283066). The following applies: primary human foreskin fibroblasts; actives raise or lower the signal. The gist of the method: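 Fibroblasts from human foreskin were treated with test chemical. After 24 h, PAI-1 was measured by ELISA. Activity was fitted in both directions relative to DMSO.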

Read-out in assay [4]: Intercellular Adhesion Molecule 1 (ICAM1), ICAM1 (gene 3383)
Briefly: BSK_KF3CT_ICAM1: BioMAP Diversity Plus: KF3CT Assay for Intercellular Adhesion Molecule 1 (ICAM1) Biomarker Activity (AID 2283067). The following applies: primary human keratinocytes with fibroblasts; actives raise or lower the signal. A digest of the protocol:
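Cell-surface ICAM-1 was measured by ELISA 24 h after dosing primary human skin keratinocytes co-cultured with fibroblasts. Parallel SRB staining tracked overt cytotoxicity. Gain or loss of signal was fitted relative to DMSO.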

Read-out in assay [5]: Interferon-gamma inducible Protein 10 (IP10), CXCL10 (gene 3627)
The experiment in a line: BSK_KF3CT_IP10: BioMAP Diversity Plus: KF3CT Assay for Interferon-gamma inducible Protein 10 (IP10) Biomarker Activity (AID 2283068). The following applies: primary human keratinocytes with fibroblasts; actives raise or lower the signal. The gist of the method: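 Signal is secreted/surface IP-10 by ELISA in a human primary skin co-culture of keratinocytes and foreskin fibroblasts, taken 24 h post-dosing; DMSO served as negative control.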

Assay [6] in a line: BSK_KF3CT_SRB: Viability Assessment in the BioMAP Diversity Plus: KF3CT Assay (AID 2283069).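 Further: read 24 h after compound addition.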 The following applies: primary human keratinocytes with fibroblasts. A digest of the protocol: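 Overt cytotoxicity is assessed as total protein by sulforhodamine B staining in parallel human skin co-cultures at 24 h after dosing. DMSO serves as negative control and baseline.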
Read-out in assay [7]: Interleukin-1 alpha (IL1a), IL1A (gene 3552)
The experiment in a line: BSK_KF3CT_IL1a: BioMAP Diversity Plus: KF3CT Assay for Interleukin-1 alpha (IL1a) Biomarker Activity (AID 2283070). The conditions noted are these: primary human keratinocytes with fibroblasts; actives raise or lower the signal. A digest of the protocol:
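Readout is IL-1a level by ELISA, compared bidirectionally with DMSO as baseline. Cells: human keratinocytes co-cultured with foreskin fibroblasts, harvested 24 h post-dose.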

Read-out in assay [8]: TIMP metallopeptidase inhibitor 2 (TIMP2), TIMP2 (gene 7077)
Briefly: BSK_KF3CT_TIMP2: BioMAP Diversity Plus: KF3CT Assay for TIMP metallopeptidase inhibitor 2 (TIMP2) Biomarker Activity (AID 2283071). The conditions noted are these: primary human keratinocytes with fibroblasts; actives raise or lower the signal. The gist of the method:
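Chemicals were dosed onto human skin primary co-cultures of keratinocytes and foreskin fibroblasts, and TIMP-2 was measured by ELISA after 24 hours. Activity in either direction was fitted relative to DMSO.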

Read-out in assay [9]: Transforming growth factor beta 1 (TGFb1), TGFB1 (gene 7040)
Briefly: BSK_KF3CT_TGFb1: BioMAP Diversity Plus: KF3CT Assay for Transforming growth factor beta 1 (TGFb1) Biomarker Activity (AID 2283072). The following applies: primary human keratinocytes with fibroblasts; actives raise or lower the signal. A digest of the protocol: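 KF3CT co-culture (keratinocytes + fibroblasts), 24 h exposure → TGF-b1 ELISA → bidirectional fit, DMSO = baseline. Parallel SRB total-protein staining (0.1% SRB, 10% TCA fixation, 560 nm) for cytotoxicity.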

Read-out in assay [10]: Matrix Metallopeptidase 9 (MMP9), MMP9 (gene 4318)
The experiment in a line: BSK_KF3CT_MMP9: BioMAP Diversity Plus: KF3CT Assay for Matrix Metallopeptidase 9 (MMP9) Biomarker Activity (AID 2283074).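 On AC50: MMP9 protein level quantified by ELISA in the co-culture.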 The following applies: primary human keratinocytes with fibroblasts; actives raise or lower the signal. The gist of the method: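 Values come from bidirectional fitting relative to DMSO of MMP-9 levels, which were measured by ELISA. Measurements were taken 24 h after chemical dosing of a keratinocyte and foreskin fibroblast co-culture.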

Read-out in assay [11]: urokinase plasminogen activator (uPA), PLAU (gene 5328)
Briefly: BSK_KF3CT_uPA: BioMAP Diversity Plus: KF3CT Assay for urokinase plasminogen activator (uPA) Biomarker Activity (AID 2283075). The conditions noted are these: primary human keratinocytes with fibroblasts; actives raise or lower the signal. A digest of the protocol:
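Values derive from bidirectional fitting against DMSO controls. Keratinocyte/foreskin fibroblast co-cultures received chemical; 24 h later uPA was detected by ELISA, with SRB total-protein staining in parallel wells for overt cytotoxicity.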

Read-out in another assay: CD40, CD40 (gene 958)
Briefly: BSK_LPS_CD40: BioMAP Diversity Plus: LPS Assay for CD40 Biomarker Activity (AID 2283076). The following applies: primary human HUVEC with PBMC; actives raise or lower the signal. A digest of the protocol: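 In the LPS system of human endothelial cells with peripheral blood mononuclear cells, CD40 levels were read by ELISA 24 h post-treatment. Signal changes in either direction were fitted against the DMSO baseline, with parallel SRB protein staining.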

Read-out in assay [12]: E-selectin (Homo sapiens) (UniProt P16581)
Briefly: BSK_LPS_Eselectin: BioMAP Diversity Plus: LPS Assay for Eselectin Biomarker Activity (AID 2283077). The conditions noted are these: primary human HUVEC with PBMC; actives raise or lower the signal. A digest of the protocol: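 E-selectin ELISA on LPS-stimulated endothelial cell/PBMC co-cultures, read 24 h post-treatment; gains and losses fitted against DMSO. Parallel SRB staining (0.1% SRB after 10% TCA fixation, 560 nm) flags overt cytotoxicity.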

Read-out in assay [13]: Interleukin-8 (IL8), CXCL8 (gene 3576)
Briefly: BSK_LPS_IL8: BioMAP Diversity Plus: LPS Assay for Interleukin-8 (IL8) Biomarker Activity (AID 2283078). The following applies: primary human HUVEC with PBMC; actives raise or lower the signal. A digest of the protocol: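 ELISA read-out of IL-8 after 24 h chemical treatment of LPS-activated endothelial/PBMC human primary co-cultures. Changes either up or down relative to DMSO; overt cytotoxicity checked by sulforhodamine B staining in parallel wells.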

Assay [14] in a line: BSK_LPS_SRB: Viability Assessment in the BioMAP Diversity Plus: LPS Assay (AID 2283079).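 Further: total protein by sulforhodamine B absorbance as a cytotoxicity measure; measured one day after compound addition.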 The conditions noted are these: primary human HUVEC with PBMC. A digest of the protocol: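 SRB viability endpoint: cells fixed with 10% TCA, stained with 0.1% SRB, read at 560 nm, 24 h post-dose. HUVEC/PBMC co-culture; signal change in either direction scored relative to DMSO.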
Read-out in assay [15]: Interleukin-1 alpha (IL1a), IL1A (gene 3552)
Briefly: BSK_LPS_IL1a: BioMAP Diversity Plus: LPS Assay for Interleukin-1 alpha (IL1a) Biomarker Activity (AID 2283080). The conditions noted are these: primary human HUVEC with PBMC; actives raise or lower the signal. The gist of the method: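 Readout is IL-1a level by ELISA, 24 h post-dose, fitted as gain or loss relative to DMSO. System: LPS-activated human primary co-culture of vascular endothelium and peripheral blood mononuclear cells, with parallel SRB total-protein cytotoxicity.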

Read-out in assay [16]: Monocyte Chemoattractant Protein-1 (MCP1), CCL2 (gene 6347)
Briefly: BSK_LPS_MCP1: BioMAP Diversity Plus: LPS Assay for Monocyte Chemoattractant Protein-1 (MCP1) Biomarker Activity (AID 2283081).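 On AC50: secreted MCP-1 protein quantified by ELISA in culture supernatant.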 The following applies: primary human HUVEC with PBMC; actives raise or lower the signal. The gist of the method: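 Secreted MCP-1 read by ELISA at 24 h post-dosing in an LPS-activated co-culture of endothelial cells with peripheral blood mononuclear cells. Fits run in both directions, DMSO as baseline; parallel SRB staining tracks overt cytotoxicity.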

Assay [17] can be described thus: BSK_LPS_PGE2: BioMAP Diversity Plus: LPS Assay for Prostaglandin E2 (PGE2) Biomarker Activity (AID 2283082).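 On AC50: secreted prostaglandin E2 measured by ELISA in LPS-stimulated co-culture.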 The conditions noted are these: primary human HUVEC with PBMC; actives raise or lower the signal. A digest of the protocol:
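Compounds were added to the LPS co-culture of endothelium and PBMC, and PGE2 was measured by ELISA after 24 h. Responses in either direction were fitted with DMSO as baseline.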

Read-out in assay [18]: C-C motif chemokine 2 (Homo sapiens) (UniProt P13500)
The experiment in a line: BSK_KF3CT_MCP1: BioMAP Diversity Plus: KF3CT Assay for Monocyte Chemoattractant Protein 1 (MCP1/CCL2) Biomarker Activity (AID 2283073). The following applies: primary human keratinocytes with fibroblasts; actives raise or lower the signal. The gist of the method: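 ELISA read-out of MCP-1, 24 h post-dose, in primary human skin keratinocytes co-cultured with fibroblasts. Parallel SRB staining monitors cytotoxicity; changes fitted both directions relative to DMSO.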

Sequence of E-selectin (Homo sapiens) (P16581 whole entry, looked up): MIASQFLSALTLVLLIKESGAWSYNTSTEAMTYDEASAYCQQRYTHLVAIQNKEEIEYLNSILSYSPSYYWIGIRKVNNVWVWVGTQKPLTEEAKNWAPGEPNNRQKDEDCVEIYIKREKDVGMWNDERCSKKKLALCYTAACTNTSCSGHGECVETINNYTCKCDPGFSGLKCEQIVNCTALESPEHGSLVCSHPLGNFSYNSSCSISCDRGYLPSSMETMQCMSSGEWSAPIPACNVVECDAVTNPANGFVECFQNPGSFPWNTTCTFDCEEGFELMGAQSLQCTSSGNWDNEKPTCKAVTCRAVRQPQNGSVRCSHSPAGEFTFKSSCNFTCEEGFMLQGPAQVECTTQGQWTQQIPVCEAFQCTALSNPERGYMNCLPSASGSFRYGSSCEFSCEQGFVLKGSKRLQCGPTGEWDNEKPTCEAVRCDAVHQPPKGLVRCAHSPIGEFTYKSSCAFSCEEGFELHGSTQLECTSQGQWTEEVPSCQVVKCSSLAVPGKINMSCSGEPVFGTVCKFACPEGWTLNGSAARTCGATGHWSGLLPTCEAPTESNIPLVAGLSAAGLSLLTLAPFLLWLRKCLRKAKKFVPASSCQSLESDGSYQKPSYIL

With `Cc1cc(C(C)(C)c2ccc(O)c(C)c2)ccc1O`, the outcome in assay [1], in assay [2], in [3], in assay [4], in assay [5] and in assay [6] was inactive. Also, the outcome in [7], in assay [11], in [12], in assay [13], in assay [15] and in [16] was inactive. Also, the AC50 (commonly the concentration at which the activity in the assay is half-maximal) in assay [8] was 12.2 µM (active); in assay [9], 10 µM (active); in [10], 15.2 µM (active); in the assay with CD40, CD40 (gene 958), 14.3 µM (active); in [14], 12.5 µM (active); in assay [17] it was 4.51 µM (active).

As for `O=S(=O)(c1ccc(Cl)cc1)c1cc(Cl)c(Cl)cc1Cl`, the outcome in [1], in [2], in [4], in assay [5], in assay [6] and in assay [7] was inactive. The outcome in assay [18] is “inactive”; in assay [11] it was “inactive”; with CD40, CD40 (gene 958), “inactive”; in assay [12], “inactive”; in [13], “inactive”; in assay [14], “inactive”. For the same molecule, the result in assay [15], in assay [16] and in [17] was inactive. In addition, the AC50 in assay [8] is 12.7 µM (active); in assay [9], 5.16 µM (active); in assay [10] it was 0.58 µM (active).

Regarding `Cc1ccccc1OP(=O)(Oc1ccccc1C)Oc1ccccc1C`, the AC50 is 12.8 µM (active) in [1]; 6.18 µM (active) in [2]; 6.03 µM (active) in assay [3]; 14.7 µM (active) in assay [5]; 20 µM (active) in assay [6]; 11.3 µM (active) in assay [7]. Also, the half-maximal activity concentration (AC50) in assay [8] is 5.54 µM (active); in [10], 5.56 µM (active); in [11], 20 µM (active); in the assay with CD40, CD40 (gene 958), 9.38 µM (active); in [12] it was 9.59 µM (active); in [13] it was 12.6 µM (active). Moreover, the AC50 in [14] is 12.3 µM (active); in assay [15], 11 µM (active); in assay [16], 12.7 µM (active). The outcome in [4], in assay [9] and in assay [17] was inactive.

In the case of `O=[N+]([O-])c1ccc(Nc2ccccc2)cc1`, the outcome in assay [1], in assay [2], in assay [3], in [4], in [5] and in assay [6] was inactive. Further, the outcome in assay [7] was “inactive”; in [8] it was “inactive”; in assay [9] it was “inactive”; in [10], “inactive”; in [11], “inactive”; in the assay with CD40, CD40 (gene 958), “inactive”. The result in assay [12], in assay [13], in assay [14], in [15], in assay [16] and in assay [17] was inactive.
